# Data taken from PubChem BioAssay (NCI).
# Compounds without any hit were thinned out: in the full panel of roughly 83,000, 20% have a hit.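 Method: cells in 96-well plates; compound added at one concentration; 48 h incubation; percent growth measured; values under 10 scored active.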 Unmarked numbers belong to inactive results. The source made the active and inactive calls.
# Experiments:
# Assay in all cases: NCI-60 one-dose screen, 48 h (100 = growth as untreated, 0 = no growth, -100 = all killed)
# Conditions in all cases: 10 µM unless noted
# DU-145 prostate = test system: DU-145 prostate
# K-562 leukemia = test system: K-562 leukemia
# MALME-3M melanoma = test system: MALME-3M melanoma
# MDA-MB-231 breast = test system: MDA-MB-231 breast
# RXF 393 renal = test system: RXF 393 renal
# SF-268 CNS = test system: SF-268 CNS
# SF-295 CNS = test system: SF-295 CNS
# SF-539 CNS = test system: SF-539 CNS
# UACC-257 melanoma = test system: UACC-257 melanoma
# M14 melanoma = test system: M14 melanoma
# HT29 colon = test system: HT29 colon
# SNB-75 CNS = test system: SNB-75 CNS
# U251 CNS = test system: U251 CNS
# PC-3 prostate = test system: PC-3 prostate
# SK-MEL-5 melanoma = test system: SK-MEL-5 melanoma
# UACC-62 melanoma = test system: UACC-62 melanoma
# LOX IMVI melanoma = test system: LOX IMVI melanoma
# SK-MEL-28 melanoma = test system: SK-MEL-28 melanoma
# SNB-19 CNS = test system: SNB-19 CNS
# HCT-15 colon = test system: HCT-15 colon
Compound,growth (DU-145 prostate),growth (K-562 leukemia),growth (MALME-3M melanoma),growth (MDA-MB-231 breast),growth (RXF 393 renal),growth (SF-268 CNS),growth (SF-295 CNS),growth (SF-539 CNS),growth (UACC-257 melanoma),growth (M14 melanoma),growth (HT29 colon),growth (SNB-75 CNS),growth (U251 CNS),growth (PC-3 prostate),growth (SK-MEL-5 melanoma),growth (UACC-62 melanoma),growth (LOX IMVI melanoma),growth (SK-MEL-28 melanoma),growth (SNB-19 CNS),growth (HCT-15 colon)
O=C1OC2C(I)C3CC2C1C3c1ccccc1 (stereo unspecified),107%,104%,136%,96.8%,113%,106%,172%,94.1%,121%,101%,98.7%,73.5%,104%,93.8%,108%,93.1%,93.4%,105%,,
COc1ccc(-n2cc(-c3ccccc3)c3c(SCC(=O)N/N=C/c4ccc([N+](=O)[O-])cc4)ncnc32)cc1,114%,110%,110%,102%,113%,98.5%,105%,97.9%,107%,108%,114%,,104%,96.4%,100%,97.5%,94.2%,110%,99.7%,
C/C(=C(/c1ccc(O)cc1)c1ccc(Cl)cc1)c1ccccc1,-75.2% (active),-1.81% (active),-94.6% (active),-83.3% (active),-79.3% (active),-83.4% (active),-95.1% (active),-96% (active),-74.6% (active),-78.1% (active),-66.6% (active),,-94.6% (active),-74.6% (active),-98.9% (active),-94.5% (active),-95.7% (active),-96.3% (active),-86.2% (active),
CC[C@@H](C)OC(=O)c1nn(C(C)=O)c2ccccc12,107%,112%,109%,98.8%,99.4%,104%,93.1%,105%,101%,102%,107%,,99.4%,103%,94.1%,99.2%,95.6%,114%,100%,89.9%
O=S(=O)(Nc1ccc(F)c(Cl)c1)c1ccc(-c2cnc(C3CC3)o2)cc1,16.3%,15.4%,45%,36.2%,-9.55% (active),52.2%,5.73% (active),-14.7% (active),48.2%,,-3.16% (active),-14.4% (active),,24.9%,6.59% (active),28.3%,42.8%,62.5%,49.3%,22.3%
COCCOC(=O)C1=C(C)NC(=S)NC1c1ccc2c(c1)OCO2 (stereo unspecified),108%,91.8%,108%,105%,101%,97.4%,105%,99.2%,90.2%,104%,96.7%,,104%,95.7%,97.6%,102%,101%,114%,100%,102%
Cc1cc(=O)oc2cc(Oc3nc(-c4cccs4)cn4c(-c5cccs5)cnc34)ccc12,55.4%,81.6%,39.1%,63.2%,63.6%,76.3%,47.5%,60%,48.2%,67.5%,46.6%,35.6%,47.5%,53%,42.5%,71.1%,38.4%,23.9%,,
O=[N+]([O-])c1cccc(-c2nc3sccn3c2-c2ccnc(NCCCNS(=O)(=O)c3ccc(Br)cc3)n2)c1,58.9%,31.7%,59.9%,67.3%,81.3%,56.6%,48.2%,90.3%,61.1%,45.8%,57.1%,,83.8%,24.5%,,2.78% (active),38.4%,76.9%,87.4%,34.1%
Brc1cccc(-c2cc(-c3ccc4c(c3)OCCO4)[nH]n2)c1,21% [25 µM],14.7% [25 µM],49.1% [25 µM],33.4% [25 µM],-18.6% [25 µM] (active),50.5% [25 µM],0.112% [25 µM] (active),-14.1% [25 µM] (active),62.4% [25 µM],20.9% [25 µM],1.56% [25 µM] (active),,22% [25 µM],26.3% [25 µM],10% [25 µM],36.8% [25 µM],34% [25 µM],59.7% [25 µM],34% [25 µM],15.9% [25 µM]
CCN(CC)CC(O)CNc1c2ccc([N+](=O)[O-])cc2nc2cc(OC)c(OC)cc12 (stereo unspecified),-29.9% (active),3.2% (active),-82% (active),-71.9% (active),-43.4% (active),-35.2% (active),-8.54% (active),-35.7% (active),-33.5% (active),-56.7% (active),-48.7% (active),,-16.2% (active),-53.4% (active),-78.3% (active),-77.6% (active),-40.2% (active),-11.9% (active),,11.9%
N#Cc1c(N)nc(N)nc1Nc1ccc(Br)cc1,98.7%,99%,107%,87.3%,94.3%,92.5%,91%,89.6%,92%,163%,93.9%,96.8%,96.9%,79.1%,89.6%,86.4%,92.4%,110%,,
Nc1cccc(-c2nc3sccn3c2-c2ccnc(NCCCNS(=O)(=O)c3ccc(C(F)(F)F)cc3)n2)c1,13.5%,8.49% (active),-2.19% (active),21%,19.7%,14.6%,-11.3% (active),16.5%,18.8%,9.8% (active),14%,,19.8%,1.93% (active),-90.5% (active),-33.3% (active),-30.2% (active),11.2%,29.1%,1.79% (active)
C=C1CC2(OC1=O)C(=O)N(CCCCCCCN1C(=O)C3(CC(=C)C(=O)O3)c3ccccc31)c1ccccc12 (stereo unspecified),58.2%,5% (active),-61.4% (active),-9.65% (active),-32.8% (active),60.3%,82.6%,16.9%,65%,36.5%,-17.4% (active),,36.5%,45.7%,61.3%,34.9%,-82.5% (active),9.63% (active),67.9%,-19.6% (active)
COc1cccc(-c2nc3sccn3c2-c2ccnc(NCCCNS(=O)(=O)c3ccc(Cl)cc3)c2)c1,51.3%,29.4%,74.1%,59.5%,65.3%,44.2%,42.7%,66.7%,59.4%,41.1%,42.6%,,63.5%,26.2%,1.31% (active),6.77% (active),39.2%,69.6%,69.4%,37.8%
CCCCCCCCCCCCCCCCCCNC(=O)[C@H]1CSC(c2ccc(F)c(OC)c2)N1 (stereo partly specified),26.5%,-56.3% (active),-91.2% (active),-83.4% (active),-93.6% (active),-69.9% (active),30.8%,-61.9% (active),-61.7% (active),-90.8% (active),-84.5% (active),,-96.6% (active),34.1%,-94.8% (active),-97.2% (active),14.1%,-93.3% (active),-40.2% (active),6.47% (active)
OC(c1cccc(C(F)(F)F)c1)c1cnccc1NC1CCCCCC1 (stereo unspecified),71.6%,3.23% (active),-77.7% (active),10.6%,32.3%,60.5%,14.2%,74.2%,39.5%,-21.8% (active),-6.41% (active),,-2.39% (active),22.4%,-68.2% (active),55%,-18.7% (active),-12.9% (active),69.3%,8.21% (active)
